Outcome and AC50 data for 6 molecules are collected here from PubChem BioAssay (EPA / NIEHS).

The source made the active and inactive calls. Rule for the calls: active = hit-call score of the fitted dose curve at least 0.9, where 1 is the maximum; inactive = score below 0.9.

Common to all, as to details: mRNA level, 48 h; actives raise or lower the signal
Read-out in assay [1]: growth arrest and DNA damage 45 (GADD45A), GADD45A (gene 1647)
As to the kind of experiment: LTEA_HepaRG_GADD45A: Life Technologies and Expression Analysis (LTEA) Assay for growth arrest and DNA damage 45 (GADD45A) using HepaRG (AID 2283458). An outline of the steps:
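Eight-point concentration-response in HepaRG cells: 48 h chemical exposure, 0.5% DMSO vehicle, top dose 100 uM. Normalized qRT-PCR mRNA readout with bidirectional fitting relative to DMSO.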

Read-out in assay [2]: Forkhead box O3 (FOXO3), FOXO3 (gene 2309)
Kind of assay: LTEA_HepaRG_FOXO3: Life Technologies and Expression Analysis (LTEA) Assay for Forkhead box O3 (FOXO3) using HepaRG (AID 2283459). An outline of the steps: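 qRT-PCR readout of FOXO3 transcript, normalized to three housekeeping genes (ACTB, GAPDH, POLR2A); gain or loss fitted against 0.5% DMSO vehicle. HepaRG cells, 48 h chemical exposure, 8-point half-log series, top 100 uM.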

Read-out in assay [3]: ABC Transporter (ABCB1), ABCB1 (gene 5243)
Kind of assay: LTEA_HepaRG_ABCB1: Life Technologies and Expression Analysis (LTEA) Assay for ABC Transporter (ABCB1) using HepaRG (AID 2283460). The procedure, abridged:
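HepaRG, 48 h exposure, 8-pt half-log series from 100 uM, 0.5% DMSO vehicle, duplicates. Readout: ABCB1 transcript by Fluidigm TaqMan qRT-PCR, housekeeping-normalized; bidirectional curve fit vs DMSO baseline.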

Read-out in assay [4]: growth arrest and DNA damage 45 (GADD45B), GADD45B (gene 4616)
As to the kind of experiment: LTEA_HepaRG_GADD45B: Life Technologies and Expression Analysis (LTEA) Assay for growth arrest and DNA damage 45 (GADD45B) using HepaRG (AID 2283461). The procedure, abridged: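 HepaRG, ~100,000 cells/well, 48 h plating; serum-free induction medium; cpd 100 uM top, half-log x8, 0.5% DMSO, duplicate, 48 h; lysis in RLT, RNA isolation, qRT-PCR; norm ACTB/GAPDH/POLR2A; bidirectional fit vs DMSO.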

Read-out in assay [5]: ABC Transporter (ABCC3), ABCC3 (gene 8714)
As to the kind of experiment: LTEA_HepaRG_ABCC3: Life Technologies and Expression Analysis (LTEA) Assay for ABC Transporter (ABCC3) using HepaRG (AID 2283462). The procedure, abridged:
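Human HepaRG, 48 h dosing, 8-pt half-log series from 100 uM, 0.5% DMSO vehicle, duplicates. ABCC3 mRNA by TaqMan qRT-PCR, housekeeping-normalized; bidirectional curve fit vs DMSO.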

Read-out in assay [6]: ABC Transporter (ABCB11), ABCB11 (gene 8647)
As to the kind of experiment: LTEA_HepaRG_ABCB11: Life Technologies and Expression Analysis (LTEA) Assay for ABC Transporter (ABCB11) using HepaRG (AID 2283463). An outline of the steps: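 HepaRG, 48 h exposure, 8-pt half-log CRC top 100 uM, 0.5% DMSO vehicle, duplicates. Readout: TaqMan qRT-PCR of ABCB11 mRNA, housekeeping-normalized (ACTB/GAPDH/POLR2A). Bidirectional fit vs DMSO baseline.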

Read-out in assay [7]: ABC Transporter (ABCC2), ABCC2 (gene 1244)
Kind of assay: LTEA_HepaRG_ABCC2: Life Technologies and Expression Analysis (LTEA) Assay for ABC Transporter (ABCC2) using HepaRG (AID 2283464). An outline of the steps: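 HepaRG, 48 h post-plating; serum-free induction medium; cpd 8-pt, 100 uM top, half-log, 0.5% DMSO, duplicate, 48 h. Readout: ABCC2 mRNA by qRT-PCR, norm. ACTB/GAPDH/POLR2A. Bidirectional fit vs DMSO baseline.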

Read-out in assay [8]: Peroxisomal acyl-coenzyme A oxidase 1 (ACOX1) gene, ACOX1 (gene 51)
Kind of assay: LTEA_HepaRG_ACOX1: Life Technologies and Expression Analysis (LTEA) Assay for Peroxisomal acyl-coenzyme A oxidase 1 (ACOX1) gene using HepaRG (AID 2283467). An outline of the steps: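 HepaRG, 48 h chemical exposure, 8-pt half-log series from 100 uM top, 0.5% DMSO vehicle, duplicates. Readout: ACOX1 mRNA by Fluidigm qRT-PCR, housekeeping-normalized; bidirectional fit vs DMSO baseline.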

Read-out in assay [9]: Alkaline Phosphatase, Placental (ALPP) gene, ALPP (gene 250)
As to the kind of experiment: LTEA_HepaRG_ALPP: Life Technologies and Expression Analysis (LTEA) Assay for Alkaline Phosphatase, Placental (ALPP) gene using HepaRG (AID 2283468).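 For AC50: differentiated human HepaRG liver cells in serum-free induction medium.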 The procedure, abridged: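 HepaRG, 48 h plating then 48 h dosing, serum-free induction medium, 0.5% DMSO. 8 conc, half-log, max 100 uM, duplicates. Endpoint: ALPP transcript by qRT-PCR, housekeeping-normalized; gain or loss fitted vs DMSO.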

Read-out in assay [10]: Bcl-2 (BAD) gene, BAD (gene 572)
Kind of assay: LTEA_HepaRG_BAD: Life Technologies and Expression Analysis (LTEA) Assay for Bcl-2 (BAD) gene using HepaRG (AID 2283469). The procedure, abridged:
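HepaRG, 48 h exposure, 8-pt half-log curve from 100 uM in 0.5% DMSO, duplicates. Readout: TaqMan qRT-PCR for BAD mRNA, housekeeping-normalised (ACTB/GAPDH/POLR2A); gain or loss fitted against DMSO baseline.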

Read-out in assay [11]: Bcl-2 (BAX) gene, BAX (gene 581)
Kind of assay: LTEA_HepaRG_BAX: Life Technologies and Expression Analysis (LTEA) Assay for Bcl-2 (BAX) gene using HepaRG (AID 2283470). An outline of the steps:
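Human HepaRG cells treated in duplicate for 48 h across eight concentrations (max 100 uM, 0.5% DMSO); BAX expression measured by qRT-PCR.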

Read-out in assay [12]: adenosine kinase (ADK) gene, ADK (gene 132)
Kind of assay: LTEA_HepaRG_ADK: Life Technologies and Expression Analysis (LTEA) Assay for adenosine kinase (ADK) gene using HepaRG (AID 2283471). An outline of the steps: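 ADK expression quantified by qRT-PCR, normalised to three housekeeping genes, after 48 h exposure of HepaRG cells to eight concentrations (top 100 uM, half-log steps, duplicate, 0.5% DMSO). Up- or down-regulation fitted relative to vehicle.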

Read-out in assay [13]: Alpha-fetoprotein (AFP) gene, AFP (gene 174)
As to the kind of experiment: LTEA_HepaRG_AFP: Life Technologies and Expression Analysis (LTEA) Assay for Alpha-fetoprotein (AFP) gene using HepaRG (AID 2283472). The procedure, abridged:
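Measures AFP mRNA change in HepaRG after 48 h chemical exposure (8 half-log concentrations, highest 100 uM, 0.5% DMSO). Fold change relative to DMSO, fitted in both directions.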

Read-out in the next assay: BCL2L11 (gene 10018)
As to the kind of experiment: LTEA_HepaRG_BCL2L11: Life Technologies and Expression Analysis (LTEA) Assay for Bcl-2 (BCL2L11) gene using HepaRG (AID 2283473). An outline of the steps:
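Read-out is BCL2L11 transcript level by qRT-PCR, normalized to three housekeeping genes and fitted bidirectionally against 0.5% DMSO vehicle. HepaRG cells received chemicals for 48 h in serum-free induction medium, 100 uM down in half-log dilutions.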

Read-out in assay [14]: Apolipoprotein A-V (APOA5) gene, APOA5 (gene 116519)
Kind of assay: LTEA_HepaRG_APOA5: Life Technologies and Expression Analysis (LTEA) Assay for Apolipoprotein A-V (APOA5) gene using HepaRG (AID 2283474). The procedure, abridged: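 Readout is APOA5 transcript level by qRT-PCR on Fluidigm dynamic arrays, normalized to three housekeeping genes. HepaRG cultures received chemicals for 48 h at up to 100 uM (half-log steps, 0.5% DMSO), with gain or loss scored relative to DMSO.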

Read-out in assay [15]: Apoptosis regulator Bcl-2 (Homo sapiens) (UniProt P10415)
Kind of assay: LTEA_HepaRG_BCL2: Life Technologies and Expression Analysis (LTEA) Assay for Bcl-2 gene using HepaRG (AID 2283475). The procedure, abridged: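 Each chemical was tested in duplicate on HepaRG cultures held in serum-free induction medium for 48 h, highest concentration 100 uM with half-log dilutions. Transcript levels came from multiplexed qRT-PCR, normalised to housekeeping genes; activity was scored in either direction relative to DMSO.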

Read-out in assay [16]: Bcl-2 (BID) gene, BID (gene 637)
As to the kind of experiment: LTEA_HepaRG_BID: Life Technologies and Expression Analysis (LTEA) Assay for Bcl-2 (BID) gene using HepaRG (AID 2283476). An outline of the steps:
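Assay used HepaRG hepatic cells treated 48 h in serum-free medium with half-log dilutions from 100 uM. Endpoint: BID mRNA, qRT-PCR, normalized to ACTB/GAPDH/POLR2A.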

Read-out in another assay: Caspase-3 (Homo sapiens) (UniProt P42574)
As to the kind of experiment: LTEA_HepaRG_CASP3: Life Technologies and Expression Analysis (LTEA) Assay for cysteine-aspartic acid protease (CASP3) using HepaRG (AID 2283477). The procedure, abridged:
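Read-out is CASP3 mRNA level by TaqMan qRT-PCR in human HepaRG cells after 48 h chemical exposure. Eight half-log concentrations topping at 100 uM were tested in 0.5% DMSO; gain or loss was fitted relative to DMSO.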

Read-out in assay [17]: ATP-citrate lyase (ACLY), ACLY (gene 47)
As to the kind of experiment: LTEA_HepaRG_ACLY: Life Technologies and Expression Analysis (LTEA) Assay for ATP-citrate lyase (ACLY) using HepaRG (AID 2283466). The procedure, abridged: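 qRT-PCR readout of ACLY transcript after 48 h chemical treatment of HepaRG cells; expression normalized to three housekeeping genes. Eight-point half-log series, highest 100 uM, 0.5% DMSO vehicle. Gain or loss fitted against DMSO baseline.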

Sequence of Apoptosis regulator Bcl-2 (Homo sapiens) (P10415 whole entry, looked up): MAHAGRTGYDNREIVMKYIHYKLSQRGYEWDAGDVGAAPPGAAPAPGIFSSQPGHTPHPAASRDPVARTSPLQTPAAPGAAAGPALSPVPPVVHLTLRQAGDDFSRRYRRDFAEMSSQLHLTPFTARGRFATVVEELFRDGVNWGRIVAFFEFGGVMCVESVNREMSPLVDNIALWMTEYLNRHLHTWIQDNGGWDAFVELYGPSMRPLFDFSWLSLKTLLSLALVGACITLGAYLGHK
Sequence of Caspase-3 (Homo sapiens) (P42574 whole entry, looked up): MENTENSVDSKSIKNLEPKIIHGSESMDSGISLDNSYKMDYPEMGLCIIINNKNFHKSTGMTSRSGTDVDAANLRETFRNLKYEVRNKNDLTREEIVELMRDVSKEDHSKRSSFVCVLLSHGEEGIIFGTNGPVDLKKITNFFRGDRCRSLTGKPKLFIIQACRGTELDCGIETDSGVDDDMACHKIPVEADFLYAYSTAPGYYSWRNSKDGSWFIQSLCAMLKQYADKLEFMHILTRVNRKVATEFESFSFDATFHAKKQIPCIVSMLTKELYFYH

For the molecule `NC(N)=O`, the result in assay [1], in assay [2], in [3], in assay [4], in [5] and in [6] was inactive. Besides, the molecule was classed as inactive in assay [7], in assay [8], in assay [9], in assay [10], in assay [11] and in [12]. Moreover, the call (in assay [13]; with BCL2L11 (gene 10018); in [14]; in assay [15]; in assay [16]) was inactive.
Regarding `OCC(CO)(CO)CO`, the outcome in [1], in [2], in assay [3], in assay [4], in [5] and in assay [6] was inactive. For the same molecule, the molecule was classed as inactive in assay [7], in assay [8], in assay [9], in assay [10], in assay [11] and in [12]. Besides, the outcome (in [13]; in the assay with BCL2L11 (gene 10018); in [14]; in [15]; in assay [16]; in the assay with Caspase-3 (Homo sapiens)) was inactive.
Regarding `OCCNCCO`, the result in [1], in assay [2], in assay [3], in assay [4], in [5] and in assay [7] was inactive. Besides, the molecule was called inactive (in assay [8]; in [10]; in assay [11]; in assay [12]; with BCL2L11 (gene 10018); in [14]). Also, the outcome in [15] and in [16] was inactive. Besides, the AC50 (in general, the concentration giving half of the maximal activity seen) was 60.5 µM (active) in assay [6], 50 µM (active) in assay [9] and 50 µM (active) in [13].
For `O=c1[nH]cnc2c1ncn2[C@H]1CC[C@@H](CO)O1`, the molecule was called inactive in assay [1], in assay [2], in assay [3], in assay [4], in assay [5] and in assay [6]. In addition, the result in assay [7], in [8], in assay [9], in [10], in assay [11] and in assay [12] was inactive. The result (in assay [13]; in the assay with BCL2L11 (gene 10018); in [14]; in [15]; in assay [16]) was inactive.
Regarding `CCCCCCCC1CCC(=O)O1` (configuration not stated), the call in assay [1], in assay [2], in [4], in [5], in assay [7] and in [17] was inactive. Besides, the outcome in assay [8], in assay [9], in assay [10], in [11], in assay [12] and in assay [13] was inactive. The outcome (in the assay with BCL2L11 (gene 10018); in assay [14]; in assay [15]; in assay [16]) was inactive.
As to `CCc1cccc(CC)c1N`, the molecule was called inactive in [1], in [2], in assay [3], in assay [4], in assay [5] and in assay [6]. For the same molecule, the molecule was classed as inactive in [7], in [8], in [9], in assay [10], in assay [11] and in assay [12]. Besides, the molecule was called inactive (in [13]; in the assay with BCL2L11 (gene 10018); in [14]; in [15]; in [16]).
